Assay results from PubChem BioAssay AID488969 (Vanderbilt High Throughput Screening Facility, 2010).
Over roughly 110,000 compounds, “z-score” has its median near -0.1; the highest 2% begin near 2. Only a selection was taken, and the highest values are over-represented in it overall. Calls of active or inactive are those of the source.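 The calls were made as follows: active = z-score in the third read window above 3 or below -3; inactive = the rest.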

target: Metabotropic glutamate receptor 8 (Rattus norvegicus) (UniProt P70579); experiment: mGluR8 Gi/Go-coupled signaling modulation – cell-based, rat, thallium flux, HTS, primary screen (AID 488969); conditions: HEK293 rat mGluR8, GIRK (G protein-gated inwardly rectifying potassium channel) thallium flux, FluoZin2; at 10 µM; stronger effect = higher value; submaximal glutamate (EC20) added with thallium
Sequence (P70579 whole entry, looked up): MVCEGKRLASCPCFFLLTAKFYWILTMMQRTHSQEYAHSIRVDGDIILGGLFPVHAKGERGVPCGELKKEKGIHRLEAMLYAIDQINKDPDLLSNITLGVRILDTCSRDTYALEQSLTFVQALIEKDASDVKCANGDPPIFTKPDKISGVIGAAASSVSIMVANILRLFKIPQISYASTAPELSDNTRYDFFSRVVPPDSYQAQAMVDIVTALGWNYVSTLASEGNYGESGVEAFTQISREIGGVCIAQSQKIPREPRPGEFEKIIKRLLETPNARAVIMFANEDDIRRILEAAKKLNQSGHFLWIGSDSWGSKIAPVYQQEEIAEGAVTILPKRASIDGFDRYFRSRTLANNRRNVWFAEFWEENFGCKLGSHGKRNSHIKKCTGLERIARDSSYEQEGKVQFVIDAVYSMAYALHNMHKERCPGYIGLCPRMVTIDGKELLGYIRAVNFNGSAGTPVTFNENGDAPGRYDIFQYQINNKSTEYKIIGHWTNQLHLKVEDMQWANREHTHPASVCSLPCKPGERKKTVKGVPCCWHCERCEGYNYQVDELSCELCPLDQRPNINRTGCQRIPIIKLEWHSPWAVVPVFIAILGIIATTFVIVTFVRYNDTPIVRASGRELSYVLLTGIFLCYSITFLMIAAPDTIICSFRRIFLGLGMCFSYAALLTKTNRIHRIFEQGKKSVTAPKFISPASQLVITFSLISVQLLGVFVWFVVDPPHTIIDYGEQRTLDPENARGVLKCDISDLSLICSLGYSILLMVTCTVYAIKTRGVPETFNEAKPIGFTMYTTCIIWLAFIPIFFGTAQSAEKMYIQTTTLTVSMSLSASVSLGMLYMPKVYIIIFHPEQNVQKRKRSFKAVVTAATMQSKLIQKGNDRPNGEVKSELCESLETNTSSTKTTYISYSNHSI

| Compound | z-score |
| --- | --- |
| CCCCn1c(SCC(=O)Nc2ccccc2C(F)(F)F)nc2ccsc2c1=O | 0.00651 |
| CC(CN1CCCCC1)OC(=O)c1ccc(Cl)cc1Cl (configuration not stated) | 2.27 |
| CCOn1c(=O)c(-c2cccs2)[n+]([O-])c2ccccc21 | -2.21 |
| O=C(Nc1nc(-c2ccccc2)c(-c2ccccc2)o1)c1ccc(F)cc1 | 13.5 (active) |
| COc1ccc(OC)c(NC(=O)C2CCCCC2)c1 | -0.385 |
| CCCn1c(SCC(=O)c2ccc(OC)c(OC)c2)nc2c1c(=O)n(C)c(=O)n2C | -0.237 |
| O=C(COc1ccc(Br)cc1CO)Nc1ccccc1F | -0.0395 |
| Cc1ccc(-c2ccc(SCC(=O)c3ccccc3)nn2)cc1 | 0.138 |
| S=C1NCCc2ccccc2C1c1ccccc1 (configuration not stated) | -0.276 |
| CCOC(=O)Nc1sc2c(c1C(=O)OCC)CCC2 | 0.418 |
| COCCn1c(=S)[nH]c2cc(C(=O)N3CCN(c4ccc(F)cc4)CC3)ccc2c1=O | 4.3 (active) |
| COCCN(C(=O)Cc1cccs1)C(C(=O)NCc1ccc(OC)cc1)c1ccccc1 (configuration not stated) | 3.95 (active) |
| O/N=C/c1cc(Br)ccc1OCc1ccc(F)cc1 | -0.142 |
| COC(=O)c1sccc1-c1ccc(/C=N/OCc2c(Cl)cccc2Cl)o1 | -0.187 |
| COCCn1c(CN2CCN(c3ccc(OC)cc3)CC2)nc2c1c(=O)n(C)c(=O)n2C | -0.219 |
| CCCOC(=O)c1ccc(OCC(O)CN2C(=O)NC(C)(C)C2=O)cc1 (configuration not stated) | 0.307 |
| COC(=O)Cc1ccc(NC(=O)c2ccc(C(C)(C)C)cc2)cc1 | -0.0938 |
| CCC(C)N(C)Cc1cccc(C2(O)CCN(S(=O)(=O)c3ccc(F)cc3)CC2)c1 (configuration not stated) | -0.276 |
| CCC(=O)Nc1nnc(SCCOC)s1 | 0.214 |

| Compound | z-score |
| --- | --- |
| CCOC(=O)C1=C(C)C2C3C(=O)N(c4ccccc4C)C(=O)C3C1(C)C1C(=O)N(c3ccccc3C)C(=O)C21 (configuration not stated) | -0.246 |
| COC(=O)c1ccc(Cl)c(NC(=O)CN2CCN(C)CC2)c1 | 4.17 (active) |
| CCN(CC)CCNC(=O)C12CC3CC(C)(CC(C)(C3)C1)C2 | 0.873 |
| CCOC(=O)/C(C#N)=C/C1=C(N2CCCC2)CC(C)(C)OC1 | 2.75 |
| COCC(C)n1c(C)cc(C(=O)CSc2ccc(NC(C)=O)cc2)c1C (configuration not stated) | 0.445 |
| CC(=O)NC1=NN(C(C)=O)C(C)(CS(=O)(=O)c2ccc(C)c(C)c2)S1 (configuration not stated) | -0.323 |
| c1ccc(-c2csc3ncn4nnnc4c23)cc1 | -0.177 |
| C=CCN(C)CC/C=C1\c2ccccc2CSc2ccccc21 | 1.99 |
| CSC(=NC(C)c1ccccc1)NS(=O)(=O)c1cccs1 (configuration not stated) | 0.148 |
| O=C(NCc1ccncc1)/C(=N/O)c1ccccc1 | 1.14 |
| COc1ccc(NC(=O)CSc2nc3ccccc3c(=O)n2CCCN2CCCCC2)c(OC)c1 | 3.69 (active) |
| O=C(NCCCCNC(=O)c1ccc(Cl)s1)c1ccc(Cl)s1 | -0.423 |
| Cc1sc2nc(CN3CCCC3)nc(N3CCN(S(=O)(=O)c4cccs4)CC3)c2c1C | 4.12 (active) |
| CCc1ccc(-c2nc(NC(=S)NC(=O)c3cccs3)sc2C)cc1 | 0.595 |
| CCn1c2ccccc2c2cc(N)ccc21 | -0.216 |
| CCC(=O)N1N=C(c2c(-c3ccccc3)c3cc(Cl)ccc3[nH]c2=O)CC1c1ccco1 (configuration not stated) | -0.155 |
| COc1ccc(NC(=O)C(=O)NNC(=O)c2cccs2)cc1 | 7.11 (active) |
| Cc1ccc2nc3sc(C(=O)NCc4ccco4)c(N)c3cc2c1 | -0.222 |
| CCOc1ccc(C(=O)NC(=S)N(Cc2ccccc2)Cc2ccccc2)cc1 | 11.7 (active) |

| Compound | z-score |
| --- | --- |
| CCN1CCCC1CNC(=O)c1ccc(N2CCCC2=O)cc1 (configuration not stated) | 1.38 |
| CCc1ccc2nc(N3C(=O)c4oc5ccccc5c(=O)c4C3c3ccc(OC)c(OC)c3)sc2c1 (configuration not stated) | -0.133 |
| O=C(CCCn1c(=S)[nH]c2cc3c(cc2c1=O)OCO3)N1CCN(C2CCCCC2)CC1 | -0.008 |
| OCCCCNCc1ccc(OCc2ccc(Cl)cc2Cl)cc1 | 1.19 |
| Cc1cccc(-c2nnn(Cc3nnc(NC(=O)c4ccccc4)s3)n2)c1 | -0.0603 |
| Oc1ccc(Cl)cc1CNc1ccc(Br)cn1 | 0.33 |
| O=C(N1CCOCC1)N1CCN(C(=O)N(c2ccccc2)c2ccccc2)CC1 | -0.217 |
| CCCCC(=O)Nc1ccccc1C(=O)N1CCOCC1 | 0.0261 |
| COc1ccc(C(C(=O)NC2CCCCC2)N(CC2CCCO2)C(=O)C2COc3ccccc3O2)cc1OC (configuration not stated) | -0.167 |
| COc1ccc(CC(=O)NCc2ccc3c(c2)OCO3)cc1 | -0.347 |
| COc1cc(SC)ccc1C(=O)N(C)Cc1ccccc1 | 0.253 |
| Cc1cccc(N/C=C/c2onc(C)c2[N+](=O)[O-])c1 | 1.43 |
| CC(C)c1ccc(-c2noc(C3CCCN(S(C)(=O)=O)C3)n2)cc1 (configuration not stated) | 5.82 (active) |
| OCc1cc(CO)c(O)c(CCc2ccccc2)n1 | 0.171 |
| Cc1nc2ccc(F)cc2cc1C(=O)NCc1ccco1 | -0.0284 |
| COc1ccc(-c2nc3c(c4nnc(SC(C)C(=O)Nc5ccccc5)n24)COC(C)(C)C3)cc1 (configuration not stated) | -0.351 |
| CC(=O)Oc1ccc(-c2cccc(C(=O)O)c2)cc1 | -0.607 |
| O=P(OC1CCCCC1)(OC1CCCCC1)C(O)c1ccccc1 (configuration not stated) | -0.904 |
| CCCCn1c(SCC(=O)OCC)nc2c1c(=O)[nH]c(=O)n2C | -0.555 |
